Screens from PubChem BioAssay.
The list is not random: actives were taken first. Their share in the collection is about 7%.
IL1B secr inh: inflammasome signaling inhibition, IL-1 beta readout; AID 743279; THP-1 LPS/ATP IL-1B secretion, AlphaLISA, 16 h; stronger effect = lower value; activity change, % at 57.5 µM; actives 4.7% (n = 360,000); in the data active = activity change below about -50%; inconclusive = mostly about -30% to -49%; also: % is scaled to controls: 0 for no effect and ±100 for the full control effect
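Secreted IL-1B measured by AlphaLISA bead assay after 16 h compound exposure of THP-1 cells; compounds (final up to 57.5 uM) added 1 h before LPS (250 ng/mL) and ATP (1.25 mM) stimulation; lower signal means less secretion.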
D3 antag: blocks the human D3 dopamine receptor; P35462; D3R cells, DiscoveRx beta-arrestin luminescence, antagonist mode; stronger effect = lower value; max response, negative = inhibition, %; actives 2.5% (n = 360,000); AID 652054; in the data active = max response below about -50%; inconclusive = no clear call, values can overlap the other calls; also: % is scaled to controls: 0 for no effect and ±100 for the full control effect
Target sequence (P35462 whole entry, looked up): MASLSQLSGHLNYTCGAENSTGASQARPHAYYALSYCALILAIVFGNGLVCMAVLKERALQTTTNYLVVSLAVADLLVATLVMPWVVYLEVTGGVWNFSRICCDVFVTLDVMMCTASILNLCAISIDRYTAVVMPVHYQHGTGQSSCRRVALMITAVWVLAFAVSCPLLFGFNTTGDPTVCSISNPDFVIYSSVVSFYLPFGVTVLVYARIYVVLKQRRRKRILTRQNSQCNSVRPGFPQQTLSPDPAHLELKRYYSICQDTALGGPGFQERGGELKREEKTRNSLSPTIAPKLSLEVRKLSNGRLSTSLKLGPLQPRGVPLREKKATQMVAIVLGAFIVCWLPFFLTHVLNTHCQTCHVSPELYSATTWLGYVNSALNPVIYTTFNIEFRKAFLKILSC
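Cells plated overnight at 1500 cells/well, then exposed to library compounds with dopamine controls for 90 minutes at 37 degrees C. DiscoveRx reagent added for 30–60 minutes at room temperature; luminescence read, quantitative HTS format.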
DRD3 agonist: D3 dopamine receptor (human) agonism. D3R DiscoveRx beta-arrestin cells, luminescence, 90 min. P35462. max activation, %. actives 0.58% (n = 410,000); in the data active = max activation above about 30%; also: 0% is about no effect
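Agonist mode: compounds and dopamine controls were applied to plated cells for 90 min at 37 degrees C after an overnight attachment at 1500 cells/well. Luminescent read-out followed 30 - 60 minutes at room temperature with DiscoveRx detection reagent.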
ATXN2 expr inh: ATXN2 expression inhibition | AID 1745845 | Potency, µM (titrated, usually from 57 µM), for inactives: top-dose activity change, negative = inhibition, actives largely listed as inhibitors | actives 0.72% (n = 360,000) | HEK-293 ATXN2-luciferase reporter, luminescence, 24 h; also: potency is read from the fitted curve at half-maximal effect; % is scaled to controls: 0 for no effect and ±100 for the full control effect; nearly all actives have a fitted effect of over 55% in size
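ATXN2-luciferase reporter cells (luciferase flanked by upstream and downstream ATXN2 gene portions) were treated 24 h at 37 °C with compounds at up to 57 uM. SteadyGlo luminescence gave expression; GF-AFC fluorescence gave viability.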
ATXN viability: viability counter-screen for ATXN expression inhibitors; S2 cells (HEK-293 line with an ATXN2-luciferase reporter) viability, CellTiter-Fluor protease fluorescence, 24 h; Potency, µM (titrated, usually from 56.7 µM), actives largely listed as cytotoxic; actives 0.49% (n = 400,000); also: potency is read from the fitted curve at half-maximal effect; nearly all actives have a fitted effect of over 40% in size
a7 integrin act: integrin-mediated muscular dystrophy alleviation activation. AID 624291. alpha7betagal myoblasts, beta-gal FDG fluorescence, 48 h. Potency, µM (doses to about 38.3 µM), inactives show at the top dose activation, actives largely listed as activators. actives 0.064% (n = 350,000);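 also: potency is read from the fitted curve at half-maximal effect; 100% = response of the positive control SU9516; nearly all actives have a fitted effect of over 60% in size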
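alpha7betagal+/- myoblasts (passage 13, 250/well) treated 48 h at 37C with compounds at 1:260 dilution of DMSO stock. Lysed, then beta-galactosidase activity read as FDG fluorescence (ex 480/em 540) after 30 min, with pre-read for autofluorescence.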
Active calls of the source: *; i = inactive; u = inconclusive; x = no result given; [ ] = dose if it differs, or a comment. Unless noted, calls follow the shape of the dose curve; as a rule, active = well fitted curve in the direction sought with a large enough effect; inconclusive = small, poorly fitted or top-dose-only effect, or another doubt; inactive = no such curve, though single readings can be large; an effect the other way counts as inactive or inconclusive.

SMILES	IL1B secr inh	D3 antag	DRD3 agonist	ATXN2 expr inh	ATXN viability	a7 integrin act
CC1CCN(c2c([N+](=O)[O-])c(=O)oc3ccccc23)CC1	-14	-12	7	u	i	13%
FC(F)(F)c1nc2ccccc2[nH]1	7	-8	0	x	i	4%
CS(=O)(=O)c1ccc(S(=O)CC(=O)Oc2ccc(Cl)cc2)c([N+](=O)[O-])c1 (stereo not given)	-99*	-102*	-16	u	u	-56%
CC(=O)c1cccc(OCC(=O)N(CCC2=CCCCC2)c2c(N)n(Cc3ccccc3)c(=O)[nH]c2=O)c1	-3	37	-9	-15%	u	-7%
NC1(C(=O)O)CC1	13	-75*	-48	-1%	i	x
Cc1ccc(Cl)c(NC(=O)COC(=O)c2ccccc2C(=O)c2ccc(Cl)c([N+](=O)[O-])c2)c1Cl	-105*	-71*	-23	u	x	-67%
COc1ccccc1Nc1ccc(Nc2ccccc2OC)nn1	x	3	-1	44%	i	-3%
O=c1ccc(N=Nc2ccccc2)ccc1O	-98*	-27	-5	u	13µM*	-44%
CC(=O)c1ccc(N2CCN(C(=O)Cn3ncc4c3-c3ccccc3OC4)CC2)cc1	x	x	2	-25%	u	x
Cc1cccc2sc(N(CCCN(C)C)C(=O)c3ccc(C(=O)c4ccccc4)cc3)nc12	-8	u	-14	u	u	-71%
O=S(=O)(c1ccc(F)cc1)c1nc(-c2ccc(F)cc2)oc1NCCN1CCOCC1	u	-14	-13	-12%	i	1%
N/C(=N\OC(=O)c1cc([N+](=O)[O-])ccc1Cl)c1ccccn1	-96*	-9	-14	-8%	u	0%
Cc1ccc(C)c(OCC(=O)NC2CCCCCC2)c1	-66*	-4	1	16%	i	-17%
O=C(CCNS(=O)(=O)c1ccccc1)N1CCC(Cc2ccccc2)CC1	-50*	30	-2	-19%	i	-15%
O=C(NCC1CCCO1)C(=Cc1cccc([N+](=O)[O-])c1)C(=O)NCC1CCCO1 (stereo not given)	-110*	-11	6	-16%[11.3 µM]	i	-67%
Cc1ccc(CNC(=O)c2cn(C)c(=O)c3c2c2ccccc2n3C)o1	9	-9	-1	-7%	i	8%
CCCCC#Cc1ccc2c(c1)COc1c3ccccc3nn1-2	4	77	31*	127%	i	-6%
Cn1cc(-c2ccc3ncc(Cc4ccc5ncccc5c4)n3n2)cn1	x	x	x	12%	x	x
Cc1cccc(NC2=NC3(CCCCC3)N=C(N)N2)c1	54	8	-5	1%	i	-12%
CCSc1nnc(NC(=O)C2CC2c2ccccc2)s1 (stereo not given)	-7	8	-1	-1%	u	13%
O=C(Nc1ccc2c(c1)CCCN2C(=O)c1ccco1)c1cc([N+](=O)[O-])ccc1Cl	-87*	8	7	-38%	i	-51%
CCCCNc1nc2c(c(=O)n(Cc3ccc(Cl)c(Cl)c3)c(=O)n2C)n1C	x	x	5	-3%	i	x
O=c1[nH]c2ccccc2n1CCCN1CCN(C(c2ccccc2)c2ccccc2)CC1	x	x	-18	32µM*	u	x
Cc1nc2ccccn2c1C(=O)/C=C/c1cccc([N+](=O)[O-])c1	-75*	4	-4	2%	i	-51%
NC(=O)C1=C(c2ccccc2)c2ccccc2C1=O	-102*	-18	3	u	u	-69%
SMILES	IL1B secr inh	D3 antag	DRD3 agonist	ATXN2 expr inh	ATXN viability	a7 integrin act
CCOc1cc(/C=C2\SC(=O)N(CC(=O)Nc3ccccc3F)C2=O)cc([N+](=O)[O-])c1O	-20	-3	5	-26%	u	-22%
CCN1CCC[C@H]1CNC(=O)c1c(OC)ccc(Br)c1OC	3	-55*	-79	-3%	i	x
CCCc1nc2ccccc2c(C(=O)OCC(=O)N2CCc3ccccc32)c1CC	13	83	70*	-3%	u	-9%
O=C(c1cc2c(=O)oc3ccccc3c2s1)N1CCN(c2ccccc2)CC1	x	x	-9	6%	i	x
NC(=O)C1CCN(c2oc(-c3cccs3)nc2S(=O)(=O)c2ccc(Cl)cc2)CC1	-55*	18	3	-10%	u	-31%
COc1ccc(-c2cc(C(=O)NC3=NCCS3)c3ccccc3n2)cc1OC	-61*	8	-11	-6%	x	33%
Cc1cc(C(=O)CSc2nnnn2C)c(C)n1-c1ccc2c(c1)OCCO2	-1	30	-1	39%	u	-24%
O=C(N/N=C/c1ccc(Cl)c([N+](=O)[O-])c1)c1cc(-c2ccc3c4c(cccc24)CC3)n[nH]1	u	-58*	-15	4%	i	9%
COC(=O)c1c(NC(=O)CCNCc2ccco2)sc2c1CCC2	-51*	-9	-23	-26%	i	-46%
Cc1ccc(S(=O)(=O)NCC(=O)NCC(=O)N2CCC(C)CC2)cc1	22	6	-2	2%	i	0%
C/C(=N\NC(=S)NC(C)C)c1ccccc1OC(F)F	18	-4	-8	-19%	i	-5%
O=c1c2ccccc2[nH]c(=S)n1CCN1CCCC1	1	2	3	x	i	11%
Cc1nc(Nc2ccncc2)c2oc3ccccc3c2n1	-93*	-12	0	u	u	-57%
COc1cccc(CC(=O)NN2C(=O)NC3(CCCCC3)C2=O)c1	18	-11	-5	8%	i	21%
Cc1ccc(-n2nnnc2C(Cl)(Cl)c2nnnn2-c2ccc(C)cc2)cc1	-78*	u	0	u	u	-51%
CCc1ccc(NC(=O)Cc2csc(COc3cccc(C)c3)n2)cc1	x	x	-8	-16%	u	x
Cc1cc(C)cc(NC(=O)c2ccc(CSc3nnnn3C)cc2)c1	-53*	-3	-6	8%	i	17%
